The source made the active and inactive calls.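 Rule for the calls: active = normalized viability below 100% at a tested concentration; inactive = the rest.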
Assay: ovarian cancer cell viability with rucaparib, profiling panel, oncology-focused library, rucaparib conditional (AID 1508598)
Settings: patient-derived ovarian cancer cells, CellTiter-Glo viability, 144 h; at 0.313 µM; OCI-P5x cells; without rucaparib; stronger effect = lower value

Structure (SMILES)	viability
O=c1[nH]c(=O)n([C@@H]2C[C@H](O)[C@@H](CO)O2)cc1F	98.4% (active)
COc1cccc2c1C(=O)c1c(O)c3c(c(O)c1C2=O)C[C@@](O)(C(C)=O)C[C@H]3O[C@H]1C[C@H](N)[C@H](O)[C@H](C)O1	10.5% (active)
C[C@]12CC[C@H]3c4ccc(O)cc4CC[C@H]3[C@@H]1CC[C@H]2O	114% (inactive)
CC1=C(/C=C/C(C)=C\C=C\C(C)=C/C(=O)O)C(C)(C)CCC1	96.4% (active)
CC(C)CC(CC(=O)NO)C(=O)N[C@@H](Cc1ccc2ccccc2c1)C(=O)N[C@@H](C)C(=O)NCCN (stereo partly drawn)	92.3% (active)
COc1cccc2c1C(=O)c1c(O)c3c(c(O)c1C2=O)C[C@@](O)(C(=O)CO)C[C@H]3O[C@H]1C[C@H](N)[C@@H](O)[C@H](C)O1	15.5% (active)
COc1ccc(C2=N[C@H](c3ccc(Cl)cc3)[C@@H](c3ccc(Cl)cc3)N2C(=O)N2CCNC(=O)C2)c(OC(C)C)c1	56.8% (active)
CO[C@H]1C[C@H]2CC[C@@H](C)[C@@](O)(O2)C(=O)C(=O)N2CCCC[C@H]2C(=O)O[C@H]([C@H](C)C[C@@H]2CC[C@H](OC(=O)C(C)(CO)CO)[C@H](OC)C2)CC(=O)[C@H](C)/C=C(\C)[C@@H](O)[C@@H](OC)C(=O)[C@H](C)C[C@H](C)/C=C/C=C/C=C/1C	57.7% (active)
O=C(O)c1cc(I)ccc1NC(=O)[C@H](Cc1ccccc1)NCc1ccccc1	85.4% (active)
Nc1ncn([C@@H]2O[C@H](CO)[C@@H](O)[C@@H]2O)c(=O)n1	122% (inactive)
CO[C@H]1C[C@@H]2CC[C@@H](C)[C@@](O)(O2)C(=O)C(=O)N2CCCC[C@H]2C(=O)O[C@H]([C@H](C)C[C@@H]2CC[C@@H](O)[C@H](OC)C2)CC(=O)[C@H](C)/C=C(\C)[C@@H](O)[C@H](OC)C(=O)[C@H](C)C[C@H](C)/C=C/C=C/C=C/1C	63.9% (active)
CC(=O)OCC(=O)[C@]1(O)[C@H](C)C[C@H]2[C@@H]3CCC4=CC(=O)C=C[C@]4(C)[C@]3(F)[C@H](O)C[C@@]21C	94.5% (active)
CC[C@]1(O)C[C@@H]2CN(CCc3c([nH]c4ccccc34)[C@@](C(=O)OC)(c3cc4c(cc3OC)N(C=O)[C@H]3[C@@](O)(C(=O)OC)[C@H](OC(C)=O)[C@]5(CC)C=CCN6CC[C@@]43[C@@H]65)C2)C1	10.9% (active)
C[C@@]12CC[C@H]3c4ccc(O)cc4C[C@@H](CCCCCCCCCS(=O)CCCC(F)(F)C(F)(F)F)[C@H]3[C@@H]1CC[C@@H]2O (stereo partly drawn)	120% (inactive)
CC(=O)O[C@@]1(C(C)=O)CC[C@H]2[C@@H]3C[C@H](C)C4=CC(=O)CC[C@]4(C)[C@@H]3CC[C@@]21C	110% (inactive)
CC(=O)O[C@]12CO[C@@H]1C[C@H](O)[C@]1(C)C(=O)[C@H](O)C3=C(C)[C@H](OC(=O)[C@H](O)[C@@H](NC(=O)OC(C)(C)C)c4ccccc4)C[C@](O)([C@H](OC(=O)c4ccccc4)C21)C3(C)C (stereo partly drawn)	18.6% (active)
CCC1=CC2CN(C1)Cc1c([nH]c3ccccc13)[C@@](C(=O)OC)(c1cc3c(cc1OC)N(C)[C@H]1[C@@](O)(C(=O)OC)[C@H](OC(C)=O)[C@]4(CC)C=CCN5CC[C@@]31[C@H]54)C2 (stereo partly drawn)	12.6% (active)
CC(=O)O[C@H]1C(=O)[C@@]2(C)C([C@H](OC(=O)c3ccccc3)[C@]3(O)C[C@H](OC(=O)[C@H](O)[C@@H](NC(=O)c4ccccc4)c4ccccc4)C(C)=C1C3(C)C)[C@]1(OC(C)=O)CO[C@@H]1C[C@H]2O (stereo partly drawn)	18.2% (active)

Reference: PubChem BioAssay
